# From PubChem BioAssay (NCI)
# About 83,000 compounds went through this panel and 20% of them were active in at least one assay; those are over-represented in the sample as a whole.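 Compound tested at a single concentration for 48 hours in 96-well plates; a percent growth value below 10 was scored as active.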 Values without a mark were called inactive. Calls of active or inactive are those of the source.
# Legend:
# Experiment in all cases: NCI-60 one-dose screen, 48 h (100 = growth as untreated, 0 = no growth, -100 = all killed)
# Details in all cases: 10 µM unless noted
# DU-145 prostate = system: DU-145 prostate
# K-562 leukemia = system: K-562 leukemia
# MALME-3M melanoma = system: MALME-3M melanoma
# MDA-MB-231 breast = system: MDA-MB-231 breast
# RXF 393 renal = system: RXF 393 renal
# SF-268 CNS = system: SF-268 CNS
# SF-295 CNS = system: SF-295 CNS
# SF-539 CNS = system: SF-539 CNS
# UACC-257 melanoma = system: UACC-257 melanoma
# M14 melanoma = system: M14 melanoma
# HCT-15 colon = system: HCT-15 colon
# HT29 colon = system: HT29 colon
# SNB-75 CNS = system: SNB-75 CNS
# SNB-19 CNS = system: SNB-19 CNS
# U251 CNS = system: U251 CNS
# PC-3 prostate = system: PC-3 prostate
# SK-MEL-5 melanoma = system: SK-MEL-5 melanoma
# UACC-62 melanoma = system: UACC-62 melanoma
# LOX IMVI melanoma = system: LOX IMVI melanoma
# SK-MEL-28 melanoma = system: SK-MEL-28 melanoma
SMILES,growth (DU-145 prostate),growth (K-562 leukemia),growth (MALME-3M melanoma),growth (MDA-MB-231 breast),growth (RXF 393 renal),growth (SF-268 CNS),growth (SF-295 CNS),growth (SF-539 CNS),growth (UACC-257 melanoma),growth (M14 melanoma),growth (HCT-15 colon),growth (HT29 colon),growth (SNB-75 CNS),growth (SNB-19 CNS),growth (U251 CNS),growth (PC-3 prostate),growth (SK-MEL-5 melanoma),growth (UACC-62 melanoma),growth (LOX IMVI melanoma),growth (SK-MEL-28 melanoma)
COc1ccc2c(c1)O/C(=C\c1cccc(OCC(=O)Nc3nc(C)c(C)s3)c1)C2=O,-96.2% (active),-41.3% (active),-54% (active),21.2%,-66.3% (active),-55.4% (active),-80.2% (active),-78.9% (active),88.5%,-15.1% (active),94.1%,-29.9% (active),-63.1% (active),88.5%,-64.5% (active),-38.7% (active),111%,81.7%,-68% (active),84.8%
Cc1ccc(/C=C/c2c(C(=O)/C=C/c3ccc(C(F)(F)F)cc3)c(C)nc3ccccc23)cc1,-78.3% (active),-16.6% (active),-65.4% (active),-40.5% (active),-87.8% (active),-5% (active),-75.8% (active),-83.4% (active),-17.7% (active),-35.8% (active),-29.6% (active),5.36% (active),-42.5% (active),-62.9% (active),-70.7% (active),-43.8% (active),-86.4% (active),-45.8% (active),-87.3% (active),-63.2% (active)
COC(=O)[C@]12CC[C@@H](C)[C@H](C)[C@@H]1C1=CC[C@@H]3[C@@]4(C)C(C=O)=C[C@@](C)(COC(=O)c5ccco5)[C@@H]4C(=O)C[C@@]3(C)[C@]1(C)CC2,42%,22.7%,-17% (active),39.4%,47.6%,44.9%,34.4%,57.7%,-38.9% (active),6.34% (active),25.2%,29.9%,34.8%,39.7%,33.9%,11.1%,-84.8% (active),-23.8% (active),26.6%,24.9%
COC(=O)[C@]12CC[C@@H](C)[C@H](C)[C@@H]1C1=CC[C@@H]3[C@@]4(C)C(C=O)=C[C@@](C)(COS(C)(=O)=O)C4[C@H](O)C[C@@]3(C)[C@]1(C)CC2 (stereo not given in full),-93.6% (active),1.48% (active),-78.6% (active),-74.9% (active),-96.4% (active),-74.4% (active),-87.3% (active),-89.6% (active),-82.2% (active),-59.9% (active),-70.3% (active),-85.2% (active),-92.1% (active),-67.7% (active),-96.2% (active),-36% (active),-91.6% (active),-38.4% (active),-97.3% (active),-57.7% (active)
O=c1c2c3c(sc2nc(N/N=C/c2ccc(Br)cc2)n1Cc1ccccc1)CCCC3,81.6%,79.9%,91.6%,50.2%,73.2%,68.4%,34.3%,50%,78.9%,75.8%,78.1%,101%,106%,76.4%,70.3%,70.2%,87.2%,88.7%,73%,120%
COc1ccc(/C=N\NC(=O)c2cc(-c3ccc(Br)cc3)n(-c3ccc(S(N)(=O)=O)cc3)n2)cc1,58.6%,11.4%,47%,70.4%,18.5%,53.1%,11%,18.3%,66.2%,30.9%,33.3%,36.7%,-27.8% (active),57.3%,51.3%,51.2%,42%,32.3%,45.4%,47.4%
C[C@]12CC[C@@H]3c4cc(OC(F)F)c(O)cc4CC[C@H]3[C@@H]1CC[C@@H]2OS(N)(=O)=O,9.56% (active),14.1%,27.1%,50.9%,19.1%,58.3%,12.8%,5.62% (active),71.8%,17.6%,26.6%,19.5%,-8.09% (active),51%,30%,26.7%,0.18% (active),48%,40.4%,57.4%
CN1CCN(CC(=O)Nc2nc(-c3cccc(NS(=O)(=O)c4cccc5c(N(C)C)cccc45)c3)cs2)CC1,81.3%,9.93% (active),84%,50.3%,70.4%,76.9%,62.1%,75.6%,91.2%,102%,42.6%,35.2%,74.3%,73.3%,65.9%,42.2%,48.9%,54%,29.7%,78.2%
O=Cc1ccc(O)c2ncccc12,41.9%,-23.6% (active),19%,54.2%,76.6%,19.1%,29.2%,25.1%,27.9%,21.4%,22.9%,87.7%,73.9%,68.1%,25.3%,16.6%,44%,45.1%,-68.5% (active),38.6%
CN(c1ccccc1)c1ccc2c(c1)OCCC21CC1Nc1cnccc1C(=O)O (stereo not given),88.8%,41.2%,67.5%,72.8%,76.4%,60.2%,44.2%,52.7%,77.5%,81.2%,27.1%,75.8%,67.3%,66.6%,43.9%,52.4%,48.7%,62%,34.3%,69.1%
COc1cccc(-c2nc3sccn3c2-c2ccnc(NCCNS(=O)(=O)c3cccc(Cl)c3)c2)c1,44.1%,25.3%,63.2%,68.3%,47.5%,42.7%,33.8%,72.6%,58%,48.4%,37.8%,45.7%,36.6%,65%,58.8%,20.2%,20.2%,12.1%,46.7%,68.4%
CCCCCCCOc1c(OC)cc(C2CC(=O)Nc3c2c(C)nn3-c2nc3ccccc3[nH]2)cc1OC (stereo not given),29.6%,21%,-51.5% (active),-66.3% (active),-40.1% (active),-9.44% (active),-57.4% (active),-88.5% (active),10.1%,4.61% (active),0.5% (active),-2.41% (active),-31.5% (active),16.1%,-58.2% (active),12%,-83.7% (active),-49.2% (active),-89.2% (active),-9.72% (active)
COc1ccc2c(c1)O/C(=C/c1ccc(OCC(=O)c3ccccc3)cc1)C2=O,118%,80.7%,96.3%,84.4%,109%,117%,137%,107%,125%,99.3%,111%,110%,120%,108%,108%,96.2%,125%,96.3%,108%,132%
O=S(=O)(O)c1ccc(N/N=C/c2ccccc2Cl)cc1,116%,95.6%,109%,118%,125%,103%,108%,101%,116%,99.9%,97%,100%,94.6%,109%,99.5%,99.2%,103%,111%,128%,111%
